# PubChem BioAssay (Tox21)
# Where “and” joins values, the source holds several entries; their conditions need not be identical. Equal entries are not always repeated. Inconclusive results are not listed. A call without a number means that no potency is given here. Where a structure was tested more than once in an assay, its records may differ in their call. Calls of active or inactive are those of the source. Unless noted, calls come from the whole dose curve; as a rule, active = well fitted curve in the direction sought with a large enough effect in the repeat runs; inconclusive = weak or mixed curves; inactive = no such curve, though single readings can be large; an effect the other way counts as inactive or inconclusive.
# Experiments:
# [1] = qHTS assay to identify small molecule agonists of the hypoxia (HIF-1) signaling pathway - cell viability counter screen (AID 1224844; calls by dose curve; note: nearly all actives have a fitted effect of over 50% in size; note: potency is the fitted concentration of half-maximal effect)
# Procedure, shortened: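 Viability counter screen: HRE-bla ME-180 cells plated 5 hrs before compound addition, treated 17 hrs at 37C and 5% CO2, then CellTiter-Glo added after the FRET reporter read; luminescence after 30 min.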
# [2] = qHTS assay to identify small molecule agonists of H2AX (AID 1224845; active = well fitted activation curve with a large enough effect in the signal ratio in the repeat runs, not every such curve was filed as active; the % refers to the signal ratio)
# Procedure, shortened: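 Wild-type CHO-K1 cells plated overnight, then exposed 3 hr at 37C to compounds at 15 concentrations (0.76% DMSO). Lysed, then HTRF anti-pH2AX(S139)-cryptate/anti-H2AX-d2 detection after 24 hr at room temperature; emissions 665 and 620 nm.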
# [3] = qHTS assay to identify small molecule agonists of the hypoxia (HIF-1) signaling pathway (AID 1224846; active = well fitted activation curve with a large enough effect in the signal ratio in the repeat runs, not every such curve was filed as active; the % refers to the signal ratio)
# Procedure, shortened: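 Agonist mode reporter screen. ME-180 cells stably expressing bla under HRE control received test compounds in DMSO for 17 hrs (37C, 5% CO2), and beta-lactamase activity was then detected with the CCF4-AM FRET substrate.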
# [4] = qHTS assay to identify small molecule agonists of H2AX - cell viability counter screen (AID 1224847; calls by dose curve; note: nearly all actives have a fitted effect of over 30% in size; note: potency is the fitted concentration of half-maximal effect)
# Procedure, shortened: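 Counter-screen for viability: CellTiter-Glo ATP luminescence read after 3 h compound treatment (15-point titration, 0.76% DMSO final) of CHO-K1 cells at 37C, with 30 min room-temperature reagent incubation.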
# [5] = qHTS RealTime-Glo MT Cell Viability Assay in HepG2 cells - 24 hour (AID 1224867); note: nearly all actives have a fitted effect of over 50% in size; note: potency is the fitted concentration of half-maximal effect
# Procedure, shortened: (§1)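 HepG2 suspension premixed with RealTime-Glo reagents is plated at 600 cells per well and left 5 h at 37 C/5% CO2. Compounds in DMSO then go in, and bioluminescence reflecting viable cell number is recorded over 40 h.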
# [6] = qHTS RealTime-Glo MT Cell Viability Assay in HEK293 cells - 32 hour (AID 1224868); note: nearly all actives have a fitted effect of over 50% in size; note: potency is the fitted concentration of half-maximal effect
# Procedure, shortened: (§2)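 Reads taken at 0, 8, 16, 24, 32 and 40 h from the same wells. HEK293 cells (600/well) carried RealTime-Glo reagents from seeding, with compound added after a 5 h settle at 37 C.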
# [7] = qHTS RealTime-Glo MT Cell Viability Assay in HepG2 cells - 40 hour (AID 1224870); note: nearly all actives have a fitted effect of over 50% in size; note: potency is the fitted concentration of half-maximal effect
# Procedure, shortened: (§3)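 HepG2 cells mixed with RealTime-Glo MT reagents (NanoLuc plus cell-permeant prosubstrate) were seeded at 600 cells/well, incubated 5 h at 37 C/5% CO2, then pinned with compounds in DMSO; nonlytic luminescence tracked viability during 40 h treatment.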
# [8] = A CellTox Green Cytotoxicity Assay to monitor cytotoxicity in HEK293 cells - 40 hour (AID 1224871); note: nearly all actives have a fitted effect of over 45% in size; note: potency is the fitted concentration of half-maximal effect
# Procedure, shortened: (§4)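 Dead-cell fluorescence measured kinetically: asymmetric cyanine dye, HEK293, 600 cells/well, 5 h settle, 23 nL cpd/DMSO, 37 C, reads 0–40 h every 8 h.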
# [9] = qHTS RealTime-Glo MT Cell Viability Assay in HEK293 cells - 16 hour (AID 1224872); note: nearly all actives have a fitted effect of over 50% in size; note: potency is the fitted concentration of half-maximal effect
# Procedure, shortened: as §2
# [10] = qHTS RealTime-Glo MT Cell Viability Assay in HepG2 cells - 8 hour (AID 1224873); note: nearly all actives have a fitted effect of over 55% in size; note: potency is the fitted concentration of half-maximal effect
# Procedure, shortened: as §3
# [11] = qHTS RealTime-Glo MT Cell Viability Assay in HEK293 cells - 40 hour (AID 1224874); settings: RealTime-Glo luminescence; max response: stronger effect = lower value; note: nearly all actives have a fitted effect of over 50% in size; note: potency is the fitted concentration of half-maximal effect
# Procedure, shortened: (§5)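 600 HEK293 cells per well, dispensed already mixed with RealTime-Glo MT reagents. Compound dosing came 5 h later. The same wells were read for luminescence at 0, 8, 16, 24, 32 and 40 h of exposure at 37 C.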
# [12] = A CellTox Green Cytotoxicity Assay to monitor cytotoxicity in HEK293 cells - 24 hour (AID 1224875); note: nearly all actives have a fitted effect of over 45% in size; note: potency is the fitted concentration of half-maximal effect
# Procedure, shortened: as §4
# [13] = A CellTox Green Cytotoxicity Assay to monitor cytotoxicity in HepG2 cells - 16 hour (AID 1224876); note: nearly all actives have a fitted effect of over 45% in size; note: potency is the fitted concentration of half-maximal effect
# Procedure, shortened: (§6)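 First, HepG2 cells (600/well) mixed with reagent were plated; second, after 5 h at 37 C they received compounds via pintool; third, fluorescence was measured at 0 h through 40 h at 8 h intervals.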
# [14] = qHTS RealTime-Glo MT Cell Viability Assay in HepG2 cells - 32 hour (AID 1224877); note: nearly all actives have a fitted effect of over 55% in size; note: potency is the fitted concentration of half-maximal effect
# Procedure, shortened: as §1
# [15] = A CellTox Green Cytotoxicity Assay to monitor cytotoxicity in HepG2 cells - 24 hour (AID 1224878); note: nearly all actives have a fitted effect of over 45% in size; note: potency is the fitted concentration of half-maximal effect
# Procedure, shortened: as §6
# [16] = A CellTox Green Cytotoxicity Assay to monitor cytotoxicity in HepG2 cells - 40 hour (AID 1224879); note: nearly all actives have a fitted effect of over 40% in size; note: potency is the fitted concentration of half-maximal effect
# Procedure, shortened: as §6
# [17] = qHTS RealTime-Glo MT Cell Viability Assay in HEK293 cells - 0 hour (AID 1224880)
# Procedure, shortened: as §5
# [18] = A CellTox Green Cytotoxicity Assay to monitor cytotoxicity in HEK293 cells - 0 hour (AID 1224869); note: nearly all actives have a fitted effect of over 50% in size
# Procedure, shortened: as §4
# [19] = qHTS assay to identify small molecule antagonists of the estrogen related receptor (ERR) signaling pathway from Tox21 library (AID 1224848); note: nearly all actives have a fitted effect of over 50% in size; note: potency is the fitted concentration of half-maximal effect
# Procedure, shortened: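 Tox21 10K compounds in DMSO tested for ERR pathway antagonism in NTP's ERR cell line; 18 h, 37 C exposure; ONE-Glo luminescence.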
# [20] = qHTS assay to identify small molecule agonists of the estrogen related receptor (ERR) signaling pathway from Tox21 library (AID 1224849; calls by dose curve; note: nearly all actives have a fitted effect of over 15% in size); settings: ERR reporter cell line, ONE-Glo luciferase, 18 h
# Procedure, shortened: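 Quantitative HTS in agonist format: NTP ERR cell line, compounds transferred in DMSO after 6 h plating, 18 h incubation at 37 C, ONE-Glo luminescence endpoint.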
smiles,measurement,setting,value
Oc1ccccc1,Potency,[1],inactive
same,Potency,[2],inactive
same,outcome,[3],inactive
same,Potency,[4],inactive
same,Potency,[5],inactive
same,Potency,[6],inactive
same,Potency,[7],inactive
same,Potency,[8],inactive
same,Potency,[9],inactive
same,Potency,[10],inactive
same,max response,[11],1.54% (inactive) [middle of 5 runs]
same,Potency,[12],inactive
same,Potency,[13],inactive
same,Potency,[14],inactive
same,Potency,[15],inactive
same,Potency,[16],inactive
same,Potency,[17],inactive
O=C1NC(=O)C(c2ccccc2)(c2ccccc2)N1,Potency,[1],inactive
same,Potency,[2],inactive
same,Potency,[4],inactive
same,Potency,[5],inactive
same,Potency,[6],inactive
same,Potency,[18],inactive
same,Potency,[7],inactive
same,Potency,[8],inactive and 16.9 µM (active)
same,Potency,[9],inactive
same,Potency,[10],inactive
same,max response,[11],-30.3% (inactive) and -21% (inactive)
same,Potency,[13],inactive and 23.9 µM (active)
same,Potency,[14],inactive
same,Potency,[15],inactive and 23.9 µM (active)
same,Potency,[16],inactive and 23.9 µM (active)
CN(C)CCOC(C)(c1ccccc1)c1ccccn1 (stereo not given),Potency,[1],inactive
same,Potency,[2],inactive
same,Potency,[4],inactive
same,Potency,[19],inactive
same,"activity change, positive = activation",[20]; at 42.5 µM (top of the series),0.337% (inactive)
same,"activity change, positive = activation",[20]; at 92.4 µM (top of the series),3.01% (inactive) and -2.07% (inactive)
same,Potency,[5],inactive
same,Potency,[6],inactive
same,Potency,[7],inactive
same,Potency,[8],inactive
same,Potency,[9],inactive
same,Potency,[10],inactive
same,max response,[11],2.62% (inactive) and -0.138% (inactive) and 6.89% (inactive)
same,Potency,[12],inactive
same,Potency,[13],inactive
same,Potency,[14],inactive
same,Potency,[15],inactive
same,Potency,[16],inactive
CCN(Cc1c(F)cccc1Cl)c1c([N+](=O)[O-])cc(C(F)(F)F)cc1[N+](=O)[O-],Potency,[1],21.9 µM (active)
same,Potency,[2],inactive
same,outcome,[3],inactive
same,Potency,[19],61.1 µM (active)
same,"activity change, positive = activation",[20]; at 92.4 µM (top of the series),-20.2% (inactive)
same,Potency,[5],inactive
same,Potency,[6],49 µM (active)
same,Potency,[7],inactive
same,Potency,[8],inactive
same,Potency,[9],27.5 µM (active)
same,Potency,[11],54.9 µM (active)
same,Potency,[12],inactive
same,Potency,[13],inactive
same,Potency,[14],inactive
same,Potency,[15],inactive
same,Potency,[16],inactive
same,Potency,[17],inactive
CN(C)CCOC(c1ccccc1)c1ccccc1,Potency,[1],inactive
same,Potency,[2],inactive
same,Potency,[4],inactive
same,Potency,[5],inactive
same,Potency,[6],inactive
same,Potency,[18],inactive
same,Potency,[7],inactive
same,Potency,[8],inactive
same,Potency,[9],inactive
same,Potency,[10],inactive
same,max response,[11],-18.9% (inactive) and -8.63% (inactive) and 0.403% (inactive)
same,Potency,[12],inactive
same,Potency,[13],inactive
same,Potency,[14],inactive
same,Potency,[15],inactive
same,Potency,[16],inactive
Cc1cc(=O)oc2cc(O)ccc12,Potency,[1],inactive
same,Potency,[4],inactive
same,Potency,[5],inactive
same,Potency,[6],inactive
same,Potency,[18],inactive
same,Potency,[7],inactive
same,Potency,[8],inactive
same,Potency,[9],inactive
same,Potency,[10],inactive
same,max response,[11],-14.5% (inactive) and -7.95% (inactive) and -6.84% (inactive)
same,Potency,[12],inactive
same,Potency,[13],inactive
same,Potency,[14],inactive
same,Potency,[15],inactive
same,Potency,[16],inactive
same,Potency,[17],inactive
CC(=O)Nc1c(I)c(NC(C)=O)c(I)c(C(=O)O)c1I,Potency,[1],inactive
same,Potency,[2],inactive
same,Potency,[4],inactive
same,Potency,[5],inactive
same,Potency,[6],inactive
same,Potency,[7],inactive
same,Potency,[8],inactive
same,Potency,[9],inactive
same,Potency,[10],inactive
same,max response,[11],8.14% (inactive) and 7% (inactive) and 2.59% (inactive)
same,Potency,[12],inactive
same,Potency,[13],inactive
same,Potency,[14],inactive
same,Potency,[15],inactive
same,Potency,[16],inactive
same,Potency,[17],inactive
Nc1c(N=Nc2ccc(-c3ccc(N=Nc4cc(S(=O)(=O)O)c5ccccc5c4N)cc3)cc2)cc(S(=O)(=O)O)c2ccccc12,Potency,[19],24.3 µM (active)
same,"activity change, positive = activation",[20]; at 92.4 µM (top of the series),-40.2% (inactive)
same,Potency,[5],48.9 µM (active)
same,Potency,[6],38.9 µM (active)
same,Potency,[7],48.9 µM (active)
same,Potency,[8],inactive
same,Potency,[9],38.9 µM (active)
same,Potency,[10],38.9 µM (active)
same,Potency,[12],inactive
same,Potency,[13],inactive
same,Potency,[14],48.9 µM (active)
same,Potency,[15],inactive
same,Potency,[16],inactive
CN(C)C(=S)SC(=S)N(C)C,Potency,[1],2 µM (active) and 1.23 µM (active)
same,Potency,[4],92.1 µM (active) and 31.8 µM (active)
same,Potency,[19],886 nM (active) and 1.09 µM (active) and 1.19 µM (active)
same,"activity change, positive = activation",[20]; at 42.5 µM (top of the series),-68.6% (inactive)
same,"activity change, positive = activation",[20]; at 92.4 µM (top of the series),-79.6% (inactive) and -76.2% (inactive)
same,Potency,[5],1.74 µM (active) and 2.68 µM (active)
same,Potency,[6],1.78 µM (active) and 1.55 µM (active) and 6.74 µM (active)
same,Potency,[7],1.38 µM (active) and 3.01 µM (active)
same,Potency,[8],1.59 µM (active) and 3.09 µM (active) and 3.79 µM (active)
same,Potency,[9],2.24 µM (active) and 2.75 µM (active) and 6.74 µM (active)
same,Potency,[11],1.59 µM (active) and 1.23 µM (active) and 6.01 µM (active)
same,Potency,[12],3.99 µM (active) and 21.9 µM (active)
same,Potency,[13],inactive and 3.89 µM (active)
same,Potency,[14],1.55 µM (active) and 3.38 µM (active)
same,Potency,[15],3.17 µM (active) and 2.45 µM (active) and 2.39 µM (active)
same,Potency,[16],2.52 µM (active) and 1.38 µM (active) and 2.39 µM (active)
same,Potency,[17],inactive
